Bioassay records from PubChem.
Compounds with a hit are over-represented: about 18% of the library has one in this group of screens.
LDHA block – inhibitors of human lactate dehydrogenase A. P00338. purified LDHA, NADH/diaphorase-resazurin fluorescence; stronger effect = lower value. activity change, % (values are at about 110 or 230 µM). actives 0.15% (n = 480,000). AID 1347041; in the data active = activity change below about -30%; inconclusive = mostly about -25% to -30%;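 note: plate controls were DMSO wells for no effect and wells without enzyme for full effect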
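Enzyme activity of human lactate dehydrogenase 5 (2 nM; 0.06 mM NADH, 0.2 mM pyruvate, 5 min, RT) is measured via a resazurin/diaphorase fluorescence readout of residual NADH.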
IL-1B inflam inh – blocks inflammasome-driven IL-1 beta release | activity change, % at 57.5 µM | THP-1 LPS/ATP IL-1B secretion, AlphaLISA, 16 h; stronger effect = lower value | actives 4.7% (n = 360,000); in the data active = activity change below about -50%; inconclusive = mostly about -30% to -49%
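Secreted IL-1B measured by AlphaLISA bead assay after 16 h compound exposure of THP-1 cells; compounds (final up to 57.5 uM) added 1 h before LPS (250 ng/mL) and ATP (1.25 mM) stimulation; lower signal means less secretion.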
TDP1 cell noCPT – qHTS for Inhibitors of human tyrosyl-DNA phosphodiesterase 1 (TDP1): qHTS in cells in absence of CPT | DT40 Tdp1-/- hTDP1 cells, no CPT, ATP luminescence, 48 h | Potency, µM (highest dose often 46.2 µM), without a hit: at the top dose activity change, negative = growth inhibition, usual class: inhibitors | actives 15% (n = 420,000) | AID 686978, 2013; note: potency is the fitted concentration of half-maximal effect; nearly all actives have a fitted effect of over 55% in size
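Readout: luminescence from CellTiter-Glo after 30 min in the dark at RT. Cells: DT40 Tdp1-/- with stable hTDP1, 400/well. Exposure: compounds alone, ≥48 hr, 37 °C.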
DT40 TDP1 CPT – DT40-hTDP1 cell growth loss with CPT | actives 12% (n = 420,000) | Potency, µM (titrated, usually from 46.2 µM), for the others: at the highest dose activity change, negative = growth inhibition, actives largely listed as inhibitors | chicken DT40 Tdp1-/-;hTDP1 cells + 20 nM CPT, ATP luminescence, 48 h; note: potency is the fitted concentration of half-maximal effect; nearly all actives have a fitted effect of over 55% in size
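Chicken DT40 Tdp1-/- cells complemented with human TDP1, 400 cells/well, exposed to compounds plus 20 nM camptothecin for at least 48 h at 37 C; viability read as ATP content by CellTiter-Glo luminescence.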
Gal4-VP16 FLuc – Gal4-VP16 reporter inhibition counter-screen | actives 3.5% (n = 310,000) | Drosophila S2 Gal4-VP16 UAS-luciferase, luminescence, 20 h | AID 2546 | Potency, µM (top dose mostly 53.6 µM), for the others: at the highest dose activity, negative = inhibition, usual class: inhibitors;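 note: Gal4-VP16 expression switched on by copper sulfate through the metallothionein promoter; potency is the fitted concentration of half-maximal effect; nearly all actives have a fitted effect of over 50% in size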
RORgamma inh – ROR gamma (mouse) transcription inhibition; P51450; Drosophila S2 Gal4-RORgamma UAS-luciferase reporter, 20 h; Potency, µM (doses to about 53.6 µM), for inactives: at the highest dose activity change, negative = inhibition, actives largely listed as inhibitors; actives 5.4% (n = 310,000); AID 2551; note: potency is the fitted concentration of half-maximal effect; nearly all actives have a fitted effect of over 60% in size
Target sequence (P51450 whole entry, looked up, the tested form may be a part): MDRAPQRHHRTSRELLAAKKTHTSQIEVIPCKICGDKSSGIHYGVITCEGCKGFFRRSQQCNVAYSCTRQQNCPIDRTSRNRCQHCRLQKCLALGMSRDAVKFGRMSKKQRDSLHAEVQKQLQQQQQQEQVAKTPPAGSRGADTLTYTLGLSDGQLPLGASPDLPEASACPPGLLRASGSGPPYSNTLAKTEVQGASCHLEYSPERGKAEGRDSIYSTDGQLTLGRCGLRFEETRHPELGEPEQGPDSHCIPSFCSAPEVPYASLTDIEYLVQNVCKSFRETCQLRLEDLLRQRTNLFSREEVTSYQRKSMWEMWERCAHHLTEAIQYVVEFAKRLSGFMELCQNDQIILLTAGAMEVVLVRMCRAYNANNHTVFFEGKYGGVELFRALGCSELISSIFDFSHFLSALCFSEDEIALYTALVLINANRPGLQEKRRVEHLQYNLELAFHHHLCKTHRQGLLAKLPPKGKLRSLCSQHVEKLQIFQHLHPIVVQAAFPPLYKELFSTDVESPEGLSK
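Schneider cells (Drosophila), stable Gal4 DBD–ROR gamma + UAS-luc; 1 hr cmpd preincubation; Cu2+ induction 700 uM final; 20 hr ambient; luminescence.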
Numbers without * were called inactive; ? = inconclusive; / = not tested or not shown; [ ] = dose if it differs, or a comment. Unless noted, calls come from the whole dose curve; as a rule, active = well fitted curve in the direction sought with a large enough effect; inconclusive = small, poorly fitted or top-dose-only effect, or another doubt; inactive = no such curve, though single readings can be large; an effect the other way counts as inactive or inconclusive. Unless noted, % is set by controls: 0 for no effect and ±100 for the full control effect.

SMILES | LDHA block | IL-1B inflam inh | TDP1 cell noCPT | DT40 TDP1 CPT | Gal4-VP16 FLuc | RORgamma inh
Nc1ncnc(N2CCc3ccccc32)c1[N+](=O)[O-] | -7 | -1 | 7.3µM* | 5.8µM* | 1% | -25%
O=C(Nc1cc(Cl)ccc1-n1cncn1)c1ccc([N+](=O)[O-])s1 | 0 | 23 | ? | 7.3µM* | ? | -27%
Cc1nc(C)c(-c2csc(N)n2)s1 | -6 | 23 | 1% | -2% | -8% | 9%
CCCOc1ccc(-c2csc(-c3ccc(Cl)cc3)n2)cc1 | -3 | / | / | / | / | /
CN1CCN(CCCCC(=O)c2ccccc2)CC1 | -1 | 31 | -15% | -23% | 2% | 15%
O=C(Oc1c(Br)cc([N+](=O)[O-])cc1Br)c1cccnc1 | -16 | 0 | ? | 18µM* | ? | 42%
CCc1nccn1C(=O)c1cnn2c(C(F)F)cc(-c3ccccc3)nc12 | / | / | / | / | 2% | 1%
CC(C)(C)C1CCCCC1NC(=O)c1ccc(Cl)nc1 (stereo not given) | 15 | / | / | / | / | /
CC(=O)/C(=N/Nc1ccccc1C)N1CCOCC1 | 8 | 14 | 21µM* | 8.2µM* | -4% | -2%
COCCCNC(=S)N/N=C/c1cccc(OC)c1O | 0 | -3 | 0.65µM* | 0.82µM* | 1.6µM* | 0.63µM*
O=C(/C=C/c1cccs1)N1CCc2ccccc21 | -8 | -7 | -25% | -9% | ? | 8.9µM*
C=CCCC(=O)Nc1nc(C)c(-c2csc(Nc3ccccc3OC)n2)s1 | 5 | -22 | 7.3µM* | 6.5µM* | -10% | 30%
Cc1cccc(N(CC(O)Cn2cnc3ccccc32)S(=O)(=O)c2ccccc2)c1 (stereo not given) | -1 | / | / | / | / | /
CC(C)Cn1cc(NC(=O)NCc2ccc(Cl)cc2)c2ccccc2c1=O | 11 | / | 18µM* | ? | / | /
O=c1[nH]/c(=C/c2ccc3c(c2)OCO3)c(=O)[nH]/c1=C/c1ccc2c(c1)OCO2 | / | / | -9% | -2% | / | /
COc1ccccc1N=Cc1c(C)[nH]n(-c2ccc(C)cc2C)c1=O | -6 | 22 | -9% | 8% | 0% | 0%
O=C(N/N=C/c1cccs1)c1ccc(NC(=O)c2ccccc2)cc1 | 6 | / | / | / | / | /
COc1ccc(C(=O)NCC(=O)OCC(=O)NCCC2=CCCCC2)cc1 | -9 | 15 | 4% | -2% | 6% | -15%
Nc1ccc(C23CC4CC(CC(CO)(C4)C2)C3)cc1 | -1 | -5 | -3% | -8% | -14% | 7%
CC(NC(=O)c1cccs1)c1nnc(SCc2ccc(Cl)cc2Cl)n1C (stereo not given) | -2 | -11 | 16µM* | ? | 1% | 27%
CSC1=N/C(=C\c2ccc(I)o2)C(=O)S1 | 9 | / | / | / | / | /
Cc1cccc(NC(=S)NNC(=O)c2csc(C)c2)c1 | -11 | 4 | ? | -6% | ? | 5µM*
COc1cc(/C=C(/C#N)c2ccccc2)ccc1OCCOc1ccccc1 | 4 | / | / | / | / | /
CCOC(=O)Cc1csc(NC(=O)c2nc(C)n(-c3ccc(Cl)cc3)n2)n1 | 4 | / | / | / | / | /
C=CCc1cc(/C=C2\NC(=O)NC2=O)cc(OCC)c1OCc1ccc(F)cc1 | -3 | / | / | / | / | /
SMILES | LDHA block | IL-1B inflam inh | TDP1 cell noCPT | DT40 TDP1 CPT | Gal4-VP16 FLuc | RORgamma inh
CCCc1ccc(-c2csc(NC(=O)Cn3ncc4ccccc4c3=O)n2)cc1 | 7 | / | / | / | / | /
Cn1nnc(NC(=S)NC(=O)c2cccc3ccccc23)n1 | -3 | 12 | -23% | 4% | 3.5µM* | 1.1µM*
CN(CC(=O)Nc1cccc(F)c1)C(=O)c1cn(-c2ccccc2)nc1-c1ccc(Cl)cc1 | -1 | -60* | ? | ? | / | /
CN(C)c1ccc(-c2nc3ccc(Cl)cn3c2Nc2ccc3c(c2)OCCO3)cc1 | 6 | / | 15µM* | ? | / | /
CC(C)C1C(=O)N(Cc2cn(CCC3OCCO3)nn2)CCS(=O)(=O)N1Cc1ccc(-c2ccc(Cl)c(Cl)c2)cc1 (stereo not given) | -2 | -27 | 0.92µM* | 2.1µM* | / | /
CCN(CC)CCNCc1cc(Cl)c(OCC(=O)Nc2ccccc2)c(OC)c1 | -1 | -25 | 23µM* | ? | -4% | -32%
COc1ccccc1CCNC(=O)C1CCN(c2nc3ccccc3nc2C(F)(F)F)CC1 | 0 | / | 7.3µM* | 16µM* | / | /
CCCCCCn1nc(C(=O)Nc2ccc(NC(C)=O)cc2)c2ccccc2c1=O | 16 | / | / | / | / | /
CC1CCN(Cc2ccc(CNC(=O)c3cnn(-c4ccccc4)c3)cc2)CC1 | -1 | / | / | / | / | /
O=C(N/N=C/c1ccc(O)cc1)NC12CC3CC(CC(C3)C1)C2 | -8 | -74* | -28% | 0% | -8% | 4%
CCSc1ccccc1C(=O)Nc1nc2ccccc2c(=O)[nH]1 | -6 | 6 | 21µM* | ? | 15% | 32%
Cn1c(-c2ccc3ccccc3n2)[n+](C)c2ccccc21 | 4 | 29 | 3.7µM* | 3.3µM* | -2% | ?
CCOC(=O)C(C)Sc1ccc2nnc(-c3ccc(OCC)cc3)n2n1 (stereo not given) | 6 | / | -89% | 10µM* | / | /
O=C(Nc1ccccc1)c1cn(-c2ccc3c(c2)OCCO3)nn1 | -12 | / | / | / | / | /
CCCN(Cc1ccccc1)C(=S)NC(=O)c1ccccc1[N+](=O)[O-] | -6 | 0 | -30% | -8% | 1µM* | 0.35µM*
CCN(CC)S(=O)(=O)c1ccc(C(=O)Nc2ccc3c(c2)OCCO3)cc1 | -2 | 1 | -24% | -27% | -3% | -10%
